# High-throughput results: PubChem BioAssay, several laboratories
# DAGLB inhibitor: diacylglycerol lipase beta (human) inhibition. actives 0.059% (n = 340,000). AID 504411. HEK293T DAGLB membrane lysate, EnzChek fluorogenic substrate. Q8NCG7. inhibition, % at 5.17 µM; in the data active means inhibition above about 34%;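 further: 0% = enzyme with vehicle and 100% = wells lacking enzyme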
# Target sequence (Q8NCG7 whole entry, looked up): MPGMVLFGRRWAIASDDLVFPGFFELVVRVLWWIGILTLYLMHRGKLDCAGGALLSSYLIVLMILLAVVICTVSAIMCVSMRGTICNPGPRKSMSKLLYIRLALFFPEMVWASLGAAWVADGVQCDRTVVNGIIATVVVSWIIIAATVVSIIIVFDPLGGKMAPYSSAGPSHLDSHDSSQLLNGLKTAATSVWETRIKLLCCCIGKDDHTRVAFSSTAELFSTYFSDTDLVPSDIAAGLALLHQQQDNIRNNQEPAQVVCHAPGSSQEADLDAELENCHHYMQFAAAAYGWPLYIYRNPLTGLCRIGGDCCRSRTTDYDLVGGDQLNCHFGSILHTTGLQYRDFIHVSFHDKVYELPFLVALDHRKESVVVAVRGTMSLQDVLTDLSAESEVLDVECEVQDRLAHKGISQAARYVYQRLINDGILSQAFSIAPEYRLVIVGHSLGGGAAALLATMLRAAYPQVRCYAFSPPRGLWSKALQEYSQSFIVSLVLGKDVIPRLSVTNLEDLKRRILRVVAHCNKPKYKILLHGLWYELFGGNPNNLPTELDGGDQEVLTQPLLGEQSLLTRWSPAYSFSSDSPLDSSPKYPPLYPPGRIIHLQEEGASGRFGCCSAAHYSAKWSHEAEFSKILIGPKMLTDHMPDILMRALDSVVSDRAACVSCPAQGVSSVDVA
# HGIII-sPLA2 inh: Inhibits HGIII-sPLA2 liposome hydrolysis, primary screen; actives 0.56% (n = 370,000); AID 743126; QFRET BODIPY PC-A2 liposome hydrolysis, fluorescence; Q9NZ20; inhibition, % at 12.2 µM;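 active means inhibition above mean plus 3 SD of compounds lying within the high and low control bounds, cut at about 19% in these data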;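 further: 0% = median of test compound wells and 100% = no enzyme DMSO wells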
# ARNT TACC3 PPI: disruptors of human ARNT/TACC3 interaction; Q9Y6A5; AlphaScreen His-ARNT PAS-B/GST-TACC3 binding, luminescence; TACC3 fragment carries E629A point mutation; inhibition, % at 9.99 µM; actives 0.66% (n = 390,000); AID 623870;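 active means mean inhibition of replicates at least 50% and at least half of replicates each reaching 50%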;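 further: 0% = complete ARNT plus TACC3 wells and 100% = ARNT alone without TACC3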
# Neddylation inh: cullin neddylation inhibition; P61081+Q13564; TR-FRET cullin neddylation, biochemical; inhibition, % at 25 µM; actives 0.58% (n = 360,000); in the data active means inhibition above about 36%
# NadD inh: blocks S. aureus nicotinate mononucleotide adenylyltransferase; purified NadD enzyme, colorimetric absorbance read-out; inhibition, % at 20 µM; actives 0.78% (n = 360,000); in the data active means inhibition above about 26%
# DAGLB confirm: DAGLB (human) inhibition, confirmation screen | actives 73% (n = 190) | AID 504445 | HEK293T DAGLB membrane lysate, EnzChek fluorogenic substrate | inhibition, % at 5.17 µM | shares compounds with DAGLB inhibitor;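 active means mean inhibition over triplicate wells above a set limit taken from the primary lipase screen, cut at about 34% in these data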;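 further: 0% = DAGLB with DMSO and 100% = wells lacking DAGLB enzyme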
# NadD inh conf: NadD (S. aureus) inhibition, single concentration confirmation; shares compounds with NadD inh; purified S. aureus NadD, colorimetric enzyme assay; inhibition, % at 20 µM; actives 13% (n = 2,000); AID 624309; in the data active means inhibition mostly above about 42%, no sharp cut-off; inactive means mostly below about 42%
# ARNT Alpha ctr: counter-screen for ARNT/TACC3 inhibitors: AlphaScreen artifacts. AC50, µM (series often up to 68 µM), for the others: at the top dose activity change, negative = signal decrease. AID 651705. shares compounds with ARNT TACC3 PPI. actives 50% (n = 1,200). His-ARNT PASB-GST AlphaScreen artifact counter-screen, luminescence;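 active means every separate test run was called active for a drop in luminescence, with AC50 within twice the top valid dose, actives reach about 71 µM in these data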
# hGIII sPLA2 conf: human GIII-sPLA2 inhibition, confirmation; shares compounds with HGIII-sPLA2 inh; recombinant hGIII-sPLA2, BODIPY PC-A2 QFRET fluorescence; inhibition, % at 12.2 µM; actives 34% (n = 2,000); AID 743280;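 active means mean inhibition across triplicates above the hit cutoff set in the earlier primary screen, cut at about 19% in these data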;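 further: 0% = enzyme with DMSO and 100% = DMSO wells lacking enzyme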
# 535nm interf: counter-screen for HGIII-sPLA2 inhibitors: 535nm fluorescence interference; shares compounds with HGIII-sPLA2 inh; BODIPY FL product fluorescence interference, QFRET; inhibition, % at 12.2 µM; actives 8.5% (n = 2,000); AID 743282;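 active means average inhibition above the solvent-only control mean plus 3 SD, cut at about 6% in these data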;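 further: 0% = DMSO with substrate plus product and 100% = DMSO with substrate alone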
# An asterisk follows results filed as active; · = no result given. An excerpt weighted towards active compounds, which were near 2% of everything screened.
SMILES,DAGLB inhibitor,HGIII-sPLA2 inh,ARNT TACC3 PPI,Neddylation inh,NadD inh,DAGLB confirm,others
CC(=O)c1ccc(NC(=O)COC(=O)c2ccccc2N=Nc2ccc(N(C)C)cc2)cc1,36*,-4,-3,-86,4,28,
C[C@H](CO)N1C[C@H](C)[C@H](CN(C)C)Oc2cc(C#Cc3cccnc3)ccc2S1(=O)=O,·,·,7,·,·,·,
CCc1ccc2[nH]c(=O)c(C3C(C#N)=C(N)Oc4c3ccc3cccnc43)cc2c1 (configuration not stated),44*,0,48*,-32,38*,·,NadD inh conf=9
COC(=O)c1cc(CSC(=N)N)ccc1OCCC(C)C,0,21*,-4,3,-1,·,hGIII sPLA2 conf=29*;535nm interf=-13
COc1ccc(N/C(N)=N/c2nc(CSc3ccc(Cl)cc3)cc(=O)[nH]2)cc1,1,-2,6,-5,5,·,
CCc1cc(=O)oc2c(C)c(OCC(=O)NCC3CCC(C(=O)O)CC3)ccc12 (configuration not stated),0,-3,2,31,1,·,
CN1c2ccc([N+](=O)[O-])cc2N(C)C1(C)c1ccccc1 (configuration not stated),37*,25*,5,-33,5,33,hGIII sPLA2 conf=44*;535nm interf=8.0*
O=C(C1CC1)N1C[C@H]2[C@@H](c3ccccc31)[C@H](CO)N2Cc1ccccc1Cl,·,·,3,·,·,·,
O=C(Nc1ccccc1F)N[C@@H]1CC[C@H](CCNS(=O)(=O)c2ccccc2)O[C@H]1CO,·,·,-56,·,·,·,
CC(C)(C)c1ccc(CNc2nc(-c3ccccn3)nnc2-c2ccccc2)cc1,·,40*,·,·,·,·,ARNT Alpha ctr=3.7µM*;hGIII sPLA2 conf=9;535nm interf=-36
O=C(Nc1ccc2c(c1)[C@@H]1C[C@H](CC(=O)N3CCCCC3)O[C@@H](CO)[C@@H]1O2)c1ccc2c(c1)OCO2,·,·,4,·,·,·,
Cc1[nH]n2c(=O)cc(-c3ccc([N+](=O)[O-])cc3)nc2c1-c1ccccc1,48*,-5,·,-24,34*,42*,NadD inh conf=51*
O=c1cc(-c2ccccc2)[nH]c2nc3ccccc3n12,-2,-3,-9,·,-2,·,
CC1CCc2c(sc3nc(CN4CCOCC4)nc(N4CCc5ccccc5C4)c23)C1 (configuration not stated),1,-3,13,-7,37*,·,NadD inh conf=18
CCC(=O)N(Cc1ccc2c(c1)OCO2)Cc1cc2cc(OC)ccc2[nH]c1=O,2,-4,0,8,33*,·,NadD inh conf=12
C=CCNC(=S)N/N=C/c1ccc(C)c([N+](=O)[O-])c1,-1,11,0,-16,-5,·,
Cc1ccc2cc(C3C(C#N)=C(N)Oc4c3ccc3cccnc43)c(=O)[nH]c2c1 (configuration not stated),36*,·,52*,-2,19,4,ARNT Alpha ctr=52µM*
CCCC(=O)NC(c1cccs1)c1cc([N+](=O)[O-])c2cccnc2c1O (configuration not stated),35*,3,58*,-22,13,20,ARNT Alpha ctr=9.9µM*
COc1ccc(C=O)cc1CSc1ccccn1,-1,-8,-1,4,3,·,
O=C1c2ccc(-c3ccc(F)cc3OCc3ccccc3)cc2S(=O)(=O)c2cccc(C(=O)N3CCN(c4ncc(Cl)cc4Cl)CC3)c21,-5,2,17,-11,61*,·,NadD inh conf=21
